Some test systems named below: HCT-15 colon; HT29 colon; SNB-75 CNS; SNB-19 CNS; U251 CNS; PC-3 prostate; SK-MEL-5 melanoma; UACC-62 melanoma; LOX IMVI melanoma; SK-MEL-28 melanoma; SK-MEL-2 melanoma; EKVX NSCLC; SN12C renal; UO-31 renal; TK-10 renal; ACHN renal; CAKI-1 renal; A498 renal; CCRF-CEM leukemia; MOLT-4 leukemia.
Experiment in all cases: NCI-60 one-dose screen, 48 h (100 = growth as untreated, 0 = no growth, -100 = all killed)
Holding throughout (details): 10 µM unless noted

Compounds without any hit were thinned out: in the full panel of roughly 83,000, 20% have a hit.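 Growth was measured after 48 h exposure to one concentration of compound in 96-well plates. Values under 10 count as active.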 A number with no mark means an inactive call. The source made the active and inactive calls.

As for `CCN1C(=O)N(CC)C2C1NN=c1s/c(=C\c3ccc(Cl)cc3Cl)c(=O)n12` (stereo not given), the growth is 9.51% (active) in the assay with HCT-15 colon; 2.8% (active) in the assay on HT29 colon; 19.7% in the assay with SNB-75 CNS; 27.9% in the assay on SNB-19 CNS; 11% with U251 CNS; 24.6% in the assay with PC-3 prostate. The growth is -20.8% (active) with SK-MEL-5 melanoma; 28.9% in the assay with UACC-62 melanoma; 18.3% with LOX IMVI melanoma; 66.1% with SK-MEL-28 melanoma; 45.7% in the assay on SK-MEL-2 melanoma; 50.1% in the assay with EKVX NSCLC. Further, the growth with SN12C renal is 21.5%; in the assay with UO-31 renal it was 35.9%; in the assay with TK-10 renal it was 67.7%; in the assay with ACHN renal it was 26.7%; with CAKI-1 renal it was 21.1%; in the assay on A498 renal, 16.9%. Further, the growth with CCRF-CEM leukemia is 9.4% (active); with MOLT-4 leukemia, 12.9%.
As to `CSc1nc2sc3c(c2c(=O)n1-c1ccc([N+](=O)[O-])cc1)CCCCC3`, the growth with HCT-15 colon was 94.6%; with HT29 colon, 92.6%; in the assay with SNB-75 CNS it was 89.7%; with SNB-19 CNS, 86%; in the assay on U251 CNS, 84.5%; in the assay on PC-3 prostate, 85.5%. The growth in the assay on SK-MEL-5 melanoma is 96.4%; in the assay with UACC-62 melanoma, 87.1%; in the assay on LOX IMVI melanoma it was 94.7%; in the assay with SK-MEL-28 melanoma, 105%; with SK-MEL-2 melanoma, 101%; with EKVX NSCLC, 85.7%. Also, the growth in the assay on SN12C renal is 88.3%; with UO-31 renal, 90.8%; with TK-10 renal, 92.9%; with ACHN renal it was 67.5%; in the assay with CAKI-1 renal, 71%; in the assay on A498 renal, 80.2%. Besides, the growth in the assay with CCRF-CEM leukemia and in the assay with MOLT-4 leukemia was 93.3% in each case.
As to `COP(=O)(OC)C(C)(C)CC(=O)CC(C#N)(C#N)C(C#N)C#N`, the growth in the assay on HCT-15 colon was 93.3%; with HT29 colon, 107%; in the assay on SNB-75 CNS, 98.2%; in the assay with SNB-19 CNS, 99.3%; with U251 CNS, 97.3%; in the assay with PC-3 prostate, 92.5%. For the same compound, the growth with SK-MEL-5 melanoma is 101%; in the assay with UACC-62 melanoma, 96.1%; with LOX IMVI melanoma, 100%; in the assay with SK-MEL-28 melanoma it was 104%; with SK-MEL-2 melanoma, 118%; in the assay with EKVX NSCLC it was 99.4%. Also, the growth is 99.6% with SN12C renal; 85.1% in the assay with UO-31 renal; 104% in the assay on TK-10 renal; 100% in the assay with ACHN renal; 96.4% in the assay on CAKI-1 renal; 121% in the assay with A498 renal. The growth in the assay with CCRF-CEM leukemia was -30.3% (active); in the assay on MOLT-4 leukemia it was 104%.
Take `COC(=O)c1ccc2c(c1)C(=O)c1c-2n(CCCN)c(=O)c2cc([N+](=O)[O-])ccc12`: the growth in the assay with HCT-15 colon was -96.1% (active); in the assay on HT29 colon, -100% (active); in the assay on SNB-75 CNS, -99.2% (active); with SNB-19 CNS, -59.3% (active); with U251 CNS, -100% (active); in the assay with PC-3 prostate it was -70.1% (active). Moreover, the growth is -100% (active) in the assay with SK-MEL-5 melanoma; -100% (active) with UACC-62 melanoma; -100% (active) in the assay with LOX IMVI melanoma; -100% (active) in the assay with SK-MEL-28 melanoma; -49.8% (active) with SK-MEL-2 melanoma; -87.7% (active) in the assay with EKVX NSCLC. In addition, the growth was -100% (active) in the assay on SN12C renal; -100% (active) in the assay on UO-31 renal; -83% (active) in the assay on TK-10 renal; -100% (active) with ACHN renal; -94.2% (active) in the assay on CAKI-1 renal; -100% (active) in the assay on A498 renal. The growth is -83.9% (active) with CCRF-CEM leukemia and -58.6% (active) in the assay on MOLT-4 leukemia.
Consider `CC1(C)c2[nH]c3ccccc3c2C[C@]2(C)[C@H]3CC=C4[C@@H]5C[C@@](C)(C(N)=O)CC[C@]5(C)CC[C@@]4(C)[C@]3(C)CC[C@@H]12`, for which the growth with HCT-15 colon was 50.9%; with HT29 colon it was 62.7%; in the assay on SNB-75 CNS, 101%; in the assay with SNB-19 CNS it was 62.2%; with U251 CNS, 69.2%; in the assay on PC-3 prostate, 50.6%. The growth is 19.8% in the assay on SK-MEL-5 melanoma; 59.2% in the assay with UACC-62 melanoma; 56.8% in the assay on LOX IMVI melanoma; 77.4% in the assay on SK-MEL-28 melanoma; 80.3% in the assay on SK-MEL-2 melanoma; 31.9% in the assay with EKVX NSCLC. Besides, the growth was 61.8% in the assay with SN12C renal; 47.3% in the assay with UO-31 renal; 84.2% in the assay on TK-10 renal; 45.7% in the assay on ACHN renal; 57.7% in the assay with CAKI-1 renal; 67.9% in the assay with A498 renal. Also, the growth with CCRF-CEM leukemia is 54.7%; in the assay on MOLT-4 leukemia, 51.2%.
On to `CC(=O)OC[C@]12CCC(C)(C)C[C@H]1[C@@]1(O)[C@H](O)C[C@@H]3[C@@]4(C)CCCNC(C)(C)[C@@H]4CC[C@@]3(C)[C@]1(C)CC2`, for which the growth in the assay on HCT-15 colon was 111%; with HT29 colon, 109%; in the assay on SNB-75 CNS, 115%; with SNB-19 CNS, 97.4%; in the assay on U251 CNS, 107%; in the assay on PC-3 prostate it was 102%. The growth with SK-MEL-5 melanoma is 99.9%; in the assay on UACC-62 melanoma, 105%; in the assay on LOX IMVI melanoma it was 106%; with SK-MEL-28 melanoma it was 108%; with SK-MEL-2 melanoma it was 112%; with EKVX NSCLC, 101%. The growth is 99.5% in the assay with SN12C renal; 85.8% in the assay with UO-31 renal; 103% with TK-10 renal; 109% in the assay on ACHN renal; 106% in the assay on CAKI-1 renal; 86.5% in the assay on A498 renal. Besides, the figures for the growth with CCRF-CEM leukemia and in the assay with MOLT-4 leukemia were 102% and 104%, respectively.
As to `COc1cc(NC(C)CCCNC(C)C)c2ncccc2c1OC` (stereo not given), the growth was 99.3% with HCT-15 colon; 120% in the assay with HT29 colon; 87.6% with SNB-75 CNS; 93% with SNB-19 CNS; 92% with U251 CNS; 90.8% with PC-3 prostate. The growth in the assay on SK-MEL-5 melanoma is 97.9%; with UACC-62 melanoma, 85%; with LOX IMVI melanoma, 83.5%; in the assay with SK-MEL-28 melanoma, 108%; with SK-MEL-2 melanoma it was 90.8%; in the assay on EKVX NSCLC it was 105%. In addition, the growth is 85.8% in the assay on SN12C renal; 57.7% in the assay on UO-31 renal; 105% in the assay on TK-10 renal; 104% with ACHN renal; 88.2% in the assay on CAKI-1 renal; 61.3% with A498 renal. In addition, the growth with CCRF-CEM leukemia is 89.3%; in the assay on MOLT-4 leukemia, 98.4%.
For `O=S(=O)(Nc1ccc(Cl)cc1)c1ccc(-c2cnc(C3CC3)o2)cc1`, the growth was 27.9% with HCT-15 colon; 15.4% in the assay with HT29 colon; -11.9% (active) in the assay with SNB-75 CNS; 30% with SNB-19 CNS; 24.4% in the assay on U251 CNS; 24.2% in the assay on PC-3 prostate. The growth is 15.2% in the assay on SK-MEL-5 melanoma; 17.3% in the assay with UACC-62 melanoma; 50.5% with LOX IMVI melanoma; 61.4% with SK-MEL-28 melanoma; 39.8% in the assay on SK-MEL-2 melanoma; 47.9% in the assay with EKVX NSCLC. Besides, the growth was 36.4% in the assay with SN12C renal; 41.5% in the assay with UO-31 renal; 54.2% in the assay with TK-10 renal; 35.4% in the assay on ACHN renal; 31.6% in the assay with CAKI-1 renal; 0.162% (active) in the assay on A498 renal. Besides, the growth was 11.4% in the assay on CCRF-CEM leukemia and 14.2% with MOLT-4 leukemia.

For the origin of these results see PubChem BioAssay (NCI).
